LDHA block: inhibitors of human lactate dehydrogenase A. P00338. purified LDHA, NADH/diaphorase-resazurin fluorescence; active compounds read low. activity change, % (values are at about 110 or 230 µM). 0.15% of 480,000 active. AID 1347041; in the data active = activity change below about -30%; inconclusive = mostly about -25% to -30%;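 note: plate controls were DMSO wells for no effect and wells without enzyme for full effect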
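Human LDH5 (2 nM) was incubated with 0.06 mM NADH and 0.2 mM pyruvate for 5 min at room temperature in Tris pH 7.4. Remaining NADH was coupled through diaphorase/resazurin, and resorufin fluorescence was read at 0 and 20 min.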
A549 tox: A549 cytotoxicity, counter-screen for Nrf2 inhibitors. Potency, µM (series often up to 46 µM), inactives show top-dose activity change, negative = cytotoxicity, actives largely listed as inhibitors. A549 ARE-Fluc cells, CellTiter-Fluor viability, 18-24 h. 0.16% of 390,000 active; note: potency is the fitted concentration of half-maximal effect; % is set by controls: 0 for no effect and ±100 for the full control effect
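A549 ARE-Fluc cells in 5% FBS OPTI-MEM, 5000 cells/well, rested 2 h then exposed to compounds in concentration-response for 18-24 h at 37 °C. Viability by CellTiter-Fluor fluorescence (Ex 405/Em 525) after 30 min; luciferase luminescence (BugLite, 15 min, RT) read afterwards.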
Nrf2 inh: Nrf2 pathway inhibition | Potency, µM (doses to about 46 µM), inactives show at the highest dose activity change, negative = inhibition, most hits filed as inhibitors | A549 ARE-Fluc reporter, luciferase luminescence, 18-24 h | 2.1% of 360,000 active | AID 504444; note: potency is the fitted concentration of half-maximal effect; % is set by controls: 0 for no effect and ±100 for the full control effect; nearly all actives have a fitted effect of over 60% in size
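Concentration-response testing used A549 ARE_Fluc cells at 5000 cells/well. Following an 18-24 h compound incubation, viability was read by fluorescence (Ex 405/Em 525) and luciferase output by luminescence.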
12-LOX inh: ALOX12 (human) lipoxygenase inhibition; P18054; purified 12hLO, xylenol orange hydroperoxide absorbance; Potency, µM (highest dose often 108 µM), without a hit: at the highest dose activity change, negative = inhibition, most hits filed as inhibitors; 1.1% of 580,000 active; AID 1671190; note: potency is the fitted concentration of half-maximal effect; % is set by controls: 0 for no effect and ±100 for the full control effect
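Hydroperoxide product was detected by ferrous iron/xylenol orange as the 573 to 405 nm absorbance ratio. Arachidonic acid at 40 uM (final) was turned over for 30 min at room temperature by 150 nM human 12hLO, pH 7.0 Hepes buffer, after 15 min compound preincubation.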
mIDH1 inhibitor: inhibitors of human mutant IDH1 R132H; Potency, µM (doses to about 76.6 µM), for the others: at the highest dose activity change, negative = inhibition, usual class: inhibitors; IDH1-R132H enzyme, NADPH consumption, diaphorase/resazurin fluorescence; 0.093% of 390,000 active; O75874; note: potency is the fitted concentration of half-maximal effect; % is set by controls: 0 for no effect and ±100 for the full control effect; nearly all actives have a fitted effect of over 65% in size
Target sequence (O75874 whole entry R132H, stated change not applied): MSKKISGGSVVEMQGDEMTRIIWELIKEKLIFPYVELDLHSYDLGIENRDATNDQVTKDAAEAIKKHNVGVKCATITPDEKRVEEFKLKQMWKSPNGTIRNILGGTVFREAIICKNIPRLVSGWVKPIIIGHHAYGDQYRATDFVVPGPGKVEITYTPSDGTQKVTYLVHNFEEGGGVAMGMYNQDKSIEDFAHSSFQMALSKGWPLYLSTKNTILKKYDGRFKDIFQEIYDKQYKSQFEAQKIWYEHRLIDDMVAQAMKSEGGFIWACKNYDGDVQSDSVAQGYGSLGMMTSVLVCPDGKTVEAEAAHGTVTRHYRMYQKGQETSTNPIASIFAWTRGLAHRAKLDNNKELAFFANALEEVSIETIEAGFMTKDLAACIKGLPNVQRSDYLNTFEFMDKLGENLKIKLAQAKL
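IDH1-R132H (0.5 ug/mL dispensed) in pH 7.5 Tris buffer was preincubated 30 min with compound, then given a substrate mix of 0.016 mM NADPH and 2 mM alpha-KG for 80 min at room temperature; remaining NADPH was read by diaphorase/resazurin fluorescence.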
Nrf2 activator: activates Nrf2 signaling. 0.31% of 410,000 active. AREc32 ARE-luciferase reporter (MCF7-derived line), luminescence, 24 h. Potency, µM (highest dose often 46.1 µM), without a hit: at the highest dose activation, most hits filed as activators. AID 624171; note: potency is the fitted concentration of half-maximal effect; % of control where 0% means no effect; nearly all actives have a fitted effect of over 65% in size
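Quantitative high-throughput format: AREc32 reporter cells, 1000 per well, received compound by pin transfer and were incubated 24 hr at 37 deg C, 5% CO2, before Steady-Glo luminescence detection.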
An asterisk follows results filed as active; ? = inconclusive; · = not tested or not shown; [ ] = remark or other dose. A selection: hits, their analogues and other compounds. The true share with any hit is near 2.7%. Unless noted, calls come from the whole dose curve; as a rule, active = well fitted curve in the direction sought with a large enough effect; inconclusive = small, poorly fitted or top-dose-only effect, or another doubt; inactive = no such curve, though single readings can be large; an effect the other way counts as inactive or inconclusive.

SMILES	LDHA block	A549 tox	Nrf2 inh	12-LOX inh	mIDH1 inhibitor	Nrf2 activator
CN1CCN(CCNC(=O)CC2CCN(C(=O)c3cc4ccccc4[nH]3)CC2)CC1	8.6	·	·	0.7%	·	·
C/C(=N\N=C(N)N)c1ccc(Cl)cc1Cl	-3.2	-7.5%	-3.7%	-22.1%	-1.4%	0.8%
O=C(CSc1ccc(-c2cccnc2)nn1)Nc1ccc(Br)cc1	-7.1	-13.6%	7.31µM*	?	1.2%	2.8%
Cc1cccc(/C=C/C(=O)c2cc(Br)ccc(=O)c2O)c1	13.8	?	?	?	9.2%	22.4µM*
C=CCNC(=O)C(NC(C)=O)C1CCCC1 (centres undefined)	-2.9	·	·	-25.6%	·	·
O=C(/C=C\Nc1ccccc1Br)c1ccc2c(c1)OCO2	-13.1	-5.1%	2.06µM*	-8.3%	6.2%	-0.2%
C/C(=N\N=C(N)N)c1cc(Cl)ccc1Cl	1.2	?	16.4µM*	2.9%	-4.9%	4.1%
CCOc1nc(-c2ccccc2)ccc1-c1noc(-c2cccs2)n1	1.0	?	?	0.0%	9.5%	?
COc1ccc(CNC(=O)c2csc(Cc3ccc(OC)cc3)n2)cc1	-5.5	-1.7%	·	?	0.2%	3.1%
CCOc1ccc(C(C)NC(=O)NCc2ccn[nH]2)cc1OC (centres undefined)	-1.7	·	·	-23.8%	·	·
COc1ccc(-c2n[nH]c(=S)n2C2CCCCC2)cc1	-1.2	1.8%	4.3%	44.7µM*	1.3%	0.1%
O=C(Nc1cccc2ncccc12)c1ccccc1F	-0.4	-8.5%	7.8%	23.7%	-0.6%	12.6µM*
CSc1nc(=O)c2c(n1C)NC(=O)CC2c1ccc(C)cc1C (centres undefined)	-1.9	·	·	-0.5%	·	·
COc1ccc(-n2c(C)nc3c(cnn3-c3ccc(C)cc3)c2=O)cc1	-14.0	-2.3%	18.4µM*	-20.5%	-12.5%	2.0%
CC(C)c1ccc(NC(=O)Cn2nc3ccc(S(=O)(=O)C4CCCCC4)nn3c2=O)cc1	-16.9	·	·	?	·	·
COC(=O)[C@@H](NC(=O)N1CCN(c2cccc(C(F)(F)F)c2)CC1)C(C)C	1.2	-3.4%	?	?	6.0%	2.0%
COc1ccc(-c2nnc(NC(=O)c3ccc(S(=O)(=O)N4CCCc5ccccc54)cc3)o2)cc1	-4.8	?	14.1µM*	·	3.5%	0.1%
COc1ccc(C(NC(C)=O)c2ccc3cccnc3c2O)cc1OC (centres undefined)	10.3	·	·	·	·	·
Cc1ccc([N+](=O)[O-])cc1NC(=O)c1ccccc1	0.3	-1.8%	0.7%	18.7%	10.4%	7.94µM*
Cc1ccc(-c2nnn(CC(=O)N(Cc3cccs3)C(C(=O)NC3CCCC3)c3ccncc3)n2)cc1 (centres undefined)	1.1	-16.7%	6.51µM*	-3.5%	-2.5%	5.0%
O=C1CSc2ccc(S(=O)(=O)N3CCOCC3)cc2N1	-14.6	·	·	65.9%	·	·
CCOc1ccc(NC(=O)CSc2ccc(-c3ccccn3)nn2)cc1	-8.9	0.6%	-7.0%	-7.1%	1.7%	0.0%
CCC(C)c1ccc(NC(=O)CSc2nnc(-c3cc(-c4ccc(F)cc4)n[nH]3)n2N)cc1 (centres undefined)	11.0	·	·	?	·	·
O=C(Nc1ccc(Cl)cc1)c1csc(C(O)c2cccc(OC(F)(F)F)c2)n1 (centres undefined)	·	·	·	14.1µM*	·	·
COC(=O)C1=C(C)NC2=C(C(=O)CC(C)(C)C2)C1c1cn(Cc2ccc(Br)cc2)nc1-c1ccccc1 (centres undefined)	-0.1	-22.0%	12.6µM*	·	-1.1%	-0.7%
SMILES	LDHA block	A549 tox	Nrf2 inh	12-LOX inh	mIDH1 inhibitor	Nrf2 activator
Cn1c(-c2csc(-c3ccccc3)n2)n[nH]c1=S	-8.5	12.8%	?	31.6µM*	5.4%	4.7%
CCOC(=O)C1=C(C)OC(N)=C(C#N)C1c1ccc(C(F)(F)F)cc1 (centres undefined)	2.3	·	·	15.8µM*	·	·
CCCc1c(CC)c(=N)c2ccccc2n1C	-44.7*	-2.7%	?	5.01µM*	8.2%	-0.7%
CCC(=O)N(C1=C(NC)C(=O)c2ccccc2C1=O)C(C)C	-5.9	?	16.4µM*	-8.5%	-2.0%	-3.9%
Cc1ccc(S(=O)(=O)N=Nc2c(O)[nH]c3ccccc23)cc1	-5.7	0.4%	-16.6%	?	46.5µM*	-0.6%
Cc1ccccc1NC(=O)N1CCCC(c2nc(-c3ccc(F)cc3)no2)C1 (centres undefined)	-4.3	-6.9%	-3.8%	8.9%	2.2%	3.4%
COc1ccc(OC)c(Nc2nc(NCC(C)C)nc3c2cnn3-c2ccccc2)c1	2.7	·	·	-5.8%	·	·
CC(=O)c1c(N2CCN(c3ccccn3)CC2)nc(=S)n(-c2ccccc2)c1C	-4.3	1.7%	-1.3%	?	2.1%	2.3%
Cc1ccc2oc(C(=O)Nc3cccc(C(=O)NC4CC4)c3)cc(=O)c2c1	-1.2	·	·	?	·	·
Cc1ccc(NC(=O)c2ccc(OCc3c(C)noc3C)cc2)cc1C	-7.6	?	18.4µM*	12.2%	0.0%	1.6%
Cc1c(OC(C)C(=O)NCc2ccccn2)ccc2c3c(c(=O)oc12)CCC3 (centres undefined)	-1.3	-4.3%	-22.2%	4.6%	2.5%	-0.5%
N#C/C(=N\Nc1cccc(Cl)c1)C(=O)c1ccccc1	1.8	18.4µM*	?	?	-0.4%	4.3%
CN(CC(=O)Nc1ccc(F)cc1)C(=O)c1cccc(S(=O)(=O)N2CCN(c3ccccc3)CC2)c1	1.0	-17.5%	?	-9.7%	4.2%	2.4%
CC1=C(C(=O)OCc2ccccc2)C(c2ccc(C(C)(C)C)cc2)NC(=O)N1CCCCCC(=O)O (centres undefined)	-2.4	-5.7%	-23.6%	25.1µM*	-15.2%	-0.2%
O=C(Cc1ccc2c(c1)OCCCO2)NC1CCCc2c1[nH]c1ccccc21 (centres undefined)	·	·	·	50.1µM*	·	·
CC(C)(C)c1ccc(C(=O)N/N=C/CCc2ccccc2)cc1	-10.4	·	·	10.7%	·	·
N#CC(C#N)=Cc1ccc(-c2ccc(S(=O)(=O)N=C(N)N)cc2)o1	1.3	-3.3%	?	25.1µM*	-12.1%	3.2%[9.22 µM]
CC(=O)Nc1ccc2nc(SCc3ccc(Cl)cc3)sc2c1	2.1	·	·	20µM*	·	·
COC(=O)c1ccc(NC(=O)CCc2ncc(-c3ccccc3)o2)cc1	-6.0	·	·	-1.6%	·	·
CNC(=O)Nc1ccc(NC(=O)C(c2ccc(Cl)cc2)C(C)C)cc1 (centres undefined)	0.7	·	·	20.1%	·	·
O=C1CCCN1CCCN1C(=O)[C@@H]2C[C@@H](O)CN2C2(CN(C3Cc4ccccc4C3)C2)C1=O	·	·	·	7.9%	·	·
CCc1cccc(NS(=O)(=O)c2ccc3c(c2)n(C)c(=O)c(=O)n3C)c1	2.3	13.3%	-24.0%	-37.6%	0.3%	-0.2%
